For orientation: AC50 means the midpoint of the concentration-response curve, whichever way the signal moves.

Several values for one entry are separate records, joined by “and”; a condition that tells them apart may be missing. Identical values can stand only once. Screen size: about 16,000 compounds; about 5,100 (32%) were called active. Not shown: some 25% with an inconclusive outcome. This is one part of the list. Unmarked numbers belong to inactive results. The call rests on the fitted dose curve; in most records, active means well fitted curve in the direction sought with a large enough effect; inconclusive means small, poorly fitted or top-dose-only effect, or effect the other way; inactive means no such curve, though single readings can be large or run the other way.
On the % scale 0 is the no-effect control and ±100 the full control effect.

Chain of Cytochrome P450 3A4 (Homo sapiens) (P08684 whole entry, looked up): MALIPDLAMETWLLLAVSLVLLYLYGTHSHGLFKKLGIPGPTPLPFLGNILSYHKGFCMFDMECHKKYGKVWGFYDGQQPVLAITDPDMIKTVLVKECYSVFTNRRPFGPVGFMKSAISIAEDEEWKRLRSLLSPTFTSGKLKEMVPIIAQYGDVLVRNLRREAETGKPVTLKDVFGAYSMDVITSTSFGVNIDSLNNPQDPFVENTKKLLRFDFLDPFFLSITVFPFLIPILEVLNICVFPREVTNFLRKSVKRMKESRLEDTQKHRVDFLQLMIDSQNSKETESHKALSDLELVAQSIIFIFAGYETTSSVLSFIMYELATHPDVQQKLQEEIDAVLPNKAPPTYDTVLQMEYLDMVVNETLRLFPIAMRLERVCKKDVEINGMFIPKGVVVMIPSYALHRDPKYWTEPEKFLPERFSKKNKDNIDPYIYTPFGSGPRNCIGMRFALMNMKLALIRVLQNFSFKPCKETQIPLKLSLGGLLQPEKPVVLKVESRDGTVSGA

This experiment concerns the target Cytochrome P450 3A4 (Homo sapiens) (UniProt P08684). The experiment is described as follows: Cytochrome panel assay with activity outcomes. To be noted: recombinant CYP, pro-luciferin dealkylation, luminescence, p450-cyp3a4; series mostly up to 57.1 µM; activity, negative = inhibition: at the top concentration. As for the experimental part:
The P450 gene superfamily is involved in the metabolism and clearance of xenobiotics. This assay used various human CYP P450 isozymes to measure the dealkylation of various pro-luciferin substrates to luciferin. The luciferin is then measured by luminescence after the addition of a luciferase detection reagent. Pro-luciferin substrate concentration in the assay was equal to its KM for its CYP P450 isozyme. Inhibitors and some substrates limit the production of luciferin, and decrease measured luminescence.
NCGC Assay Protocol Summary:
1, Reagent, 2 uL, Isozyme and Pro-Luciferin
2, Library compounds, 23 nl, 40 uM to 0.24 nM dilution series
3, Controls, 23 nl, Isozyme specific inhibitor
4, Reagent, 2 uL, NADPH regeneration solution
5, Incubation time, 60 min, Isozyme specific temperature
6, Reagent, 4ul, Detection reagent
7, Incubation time, 20 min, Isozyme specific temperature
8, Detection, 1 sec, ViewLux luminescent read
The luciferase-based P450-GloTM Screening Systems were obtained from Promega (Madison, WI) for CYP 1A2 (V9770), CYP 2C9 (V9790), CYP2 C19 (V9880), CYP 2D6 (V9890), and CYP 3A4 Luciferin-PPXE (V9910) and were adapted for 1,536-well microplates and an automated protocol. The control compounds furafylline for 1A2 (F124), sulfaphenazole for CYP 2C9 (S0758), ketoconazole for CYP 2C19 (K1003), quinidine for 2D6 (Q3625), and ketoconazole for 3A4 (K1003) were purchased from Sigma Aldrich (St. Louis, MO). Recombinant P450 enzymes were obtained from baculovirus constructs expressed in insect cells (BD/Gentest).
Medium-binding white solid Kalypsys plates used. Mixtures kept on ice. 1A2: 10 nM 1A2, 100 uM Luc-ME, 100 mM KPO4; 2C9: 10 nM 2C9, 100 uM Luc-H, 25 mM KPO4; 2C19: 5 nM 2C19, 10 uM Luc-H EGE, 50 mM KPO4; 2D6: 5 nM 2D6, 30 uM Luc-ME EGE, 100 mM KPO4; 3A4: 10 nM, 25 uM Luc-PPXE. All amounts are reflected in their final concentration, working concentration is 2x.
NADPH regeneration solution: 1.3 mM NADP+, 3.3 mM glucose-6-phosphate, 3.3 mM MgCl2, 0.4 U/mL glucose-6-phosphate dehydrogenase for all isozymes, 200 mM KPO4 for 3A4. Mixture prepared at RT but kept on ice during automated run.
RT incubation in auxilliary plate hotel for 1A2, 2D6, and 3A4; 37C for 2C9 and 2C19.
Keywords: P450, CYP1A2, CYP2C19, CYP2C9, CYP2D6, CYP3A4, Luciferase, MLSMR, MLSCN, NIH Roadmap, qHTS, NCGC
In the case of `CCSc1nnc(C(N)Cc2ccccc2)o1` (stereo not given), the AC50 is 11.2 µM (active).

For the compound `CC[C@H]1C(=O)OC[C@H]1Cc1cncn1C`, the AC50 is 10 µM (active) and 3.16 µM (active). Consider `O=C=Nc1ccc(Cc2ccc(N=C=O)cc2)cc1` (tested in a mixture with another compound), for which the “activity, negative = inhibition” value is 6.47% [at 11.4 µM]. As to `COc1ccc2[nH]c(C(=O)c3ccccc3)cc2c1`, the AC50 is 7.94 µM (active). Consider `N[C@@H](Cn1ccc(=O)n(Cc2ccc(C(=O)O)cc2)c1=O)C(=O)O`, for which the “activity, negative = inhibition” value was -7.16%. With `Cc1cc(OC(=O)CCCNC(=O)OC(C)(C)C)c2c3c(c(=O)oc2c1)CCC3`, the activity, negative = inhibition was 4.44% [at 2.29 µM]. Take `CN1CCN(c2ccc([N+](=O)[O-])c(N/N=C3\CN4CCC3CC4)c2)CC1`: the “activity, negative = inhibition” value is 11.8%. In the case of `O=C(O)[C@H]1[O][Sb][O][C@@H](C(=O)O)C1O` (stereo not given in full), the “activity, negative = inhibition” value is -10.4% [at 11.4 µM]. Same read-out and setting: then `c1ccc(CN2CCC3(CCNCC3)CC2)cc1`, with -7.57%.

Take `S=C=Nc1cccc(C2(N3CCCCC3)CCCCC2)c1`: the AC50 is 15.8 µM (active). Take `C[N+]1(C)CCO[C@](O)(c2ccc(-c3ccc([C@]4(O)C[N+](C)(C)CCO4)cc3)cc2)C1`: the activity, negative = inhibition result was “inactive”.

Take `N[C@@H](Cc1ccccc1)P(=O)(O)O`: the “activity, negative = inhibition” value was -2.63% [at 11.4 µM]. As for `C=CCN1C(=O)NC(=O)/C(=C/c2cccn2C)C1=O`, the activity, negative = inhibition was 8.88% [at 2.29 µM].

With `Cc1nc2ccccc2cc1C[N+]12CN3CN(CN(C3)C1)C2`, the activity, negative = inhibition was -6.46% [at 11.4 µM]. In the case of `CN(C)[C@@H]1C(=O)C(C(N)=O)=C(O)[C@]2(O)C(=O)C3=C(O)c4c(O)cccc4[C@@](C)(O)[C@H]3[C@H](O)[C@@H]12`, the activity, negative = inhibition is -9.86% [at 25.6 µM].

Consider `NCCP(=O)(O)O`, for which the activity, negative = inhibition was -6.9% [at 11.4 µM].

As for `N=C1c2ccccc2CN1NC(=O)c1ccc(Cl)cc1`, the “activity, negative = inhibition” value was -1.51%. With `Oc1ccc(-c2nc(-c3ccc(F)cc3)c(-c3ccncc3)[nH]2)cc1`, the AC50 is 0.501 µM (active). Regarding `C[C@H](N)c1cccc(Cl)c1Cl`, the AC50 was 25.1 µM (active).

Turning to `CCN1C[C@]2(COC(=O)c3ccccc3N3C(=O)C[C@H](C)C3=O)CC[C@H](OC)[C@@]34[C@@H]5C[C@H]6[C@H](OC)[C@H]5[C@](O)(C[C@@H]6OC)[C@@](O)([C@@H](OC)[C@@H]23)[C@@H]14`, the “activity, negative = inhibition” value is -19.7%. Still for that read-out and setting: then `CC(C)CN1CCC2(CC1)CCN(C(=O)Oc1ccccc1)CC2`, with 10.7%; and `O=C(O)/C=C\c1ccc[c]([Sb](=[O])([OH])[OH])c1`, with -2.48% [at 11.4 µM].

Take `C[C@@H]1[C@@H](C)N1C[C@H](O)Cn1ccnc1[N+](=O)[O-]` (stereo not given in full): the activity, negative = inhibition is -14.6% [at 11.4 µM]. Take `C[N+]12CCC(CC1)[C@@H](OC(=O)C(O)(c1ccccc1)c1ccccc1)C2`: the activity, negative = inhibition was -11.8% [at 25.6 µM]. Take `CC(C)CN1CC[C@@]2(CCCN(C(=O)Oc3ccccc3)C2)C1`: the AC50 is 12.6 µM (active).

Regarding `COC(=O)[C@H](N)CCCN=C(N)N[N+](=O)[O-]`, the “activity, negative = inhibition” value was 3.46%. On to `C[C@@H](C(=O)OC1C[C@H]2CC[C@@H](C1)N2C)c1ccc(Br)cc1` (stereo not given in full), for which the “activity, negative = inhibition” value is -5.24%. The same measure, in the same setting: under `C1C[C@@H]2CN(CCCN3CCOCC3)[C@@H](C1)O2` stands -5.91% [at 11.4 µM]. On to `N#CCCCC[N+]12CN3CN(CN(C3)C1)C2`, for which the activity, negative = inhibition was -1.78% [at 11.4 µM].

With `CC(C)[C@@H](C)/C=C\[C@@H](C)[C@@H]1CC[C@H]2C3=CC=C4C[C@@H](O)CC[C@]4(C)[C@H]3CC[C@]21C`, the activity, negative = inhibition was 10.4% [at 11.4 µM]. For `C[C@@]12CC[C@H](O)C[C@@H]1CC[C@@H]1[C@@H]2CC[C@@]2(C)[C@@H](C3=CC(=O)OC3)[C@H](O)C[C@]12O`, the “activity, negative = inhibition” value was -21.4% [at 11.4 µM]. Still for that read-out and setting: under `CN1CCN(c2ccc3ccccc3n2)CC1` stands “inactive”; under `O=C(O)c1cc[c]([Hg][S]c2ncnc3nc[nH]c23)cc1`, -15.7% [at 11.4 µM]. As for `N#C/C(=C\c1ccc(O)c(O)c1)C(N)=S`, the AC50 is 12.6 µM (active) and 15.8 µM (active). `CCC/C=C(\CCC)C(NP(=O)(c1ccccc1)c1ccccc1)c1ccccc1` (stereo not given): the AC50 was 6.31 µM (active). `COCCCN1Cc2ccccc2C1=N`: the “activity, negative = inhibition” value was -4.09%. With `Cc1ccc(C2CC(=O)C(C=NCCN3CCN(C(=O)Cc4ccccc4)CC3)=C(O)C2)cc1` (stereo not given), the AC50 is 3.16 µM (active). For `N=C(N)c1ccc(-c2ccc(-c3ccc(C(=N)N)cc3)o2)cc1`, the activity, negative = inhibition is 3.4% [at 11.4 µM]. Same read-out and setting: under `COC(=O)N1CCC2(CCN(CC(C)C)CC2)CC1` stands -27.1%. On to `COc1ccc(C(=O)O[C@H]2CC[C@@]3(C)[C@H]4CC[C@H]5[C@]3(C[C@]3(O)[C@H]6CN7C[C@H](C)CC[C@H]7[C@](C)(O)[C@]6(O)[C@H](O)C[C@]53O)O[C@]24O)cc1OC`, for which the “activity, negative = inhibition” value was -3.45% [at 11.4 µM].

As for `CNCC/C=C\c1cccnc1`, the activity, negative = inhibition entry is “inactive”. Turning to `CC(C(=O)c1c[nH]c2ccccc12)N1CCSCC1` (stereo not given), the “activity, negative = inhibition” value is -1.61% [at 2.29 µM]. As to `CN(C)[C@@H]1C(=O)C(C(N)=O)=C(O)[C@]2(O)C(=O)C3=C(O)c4c(O)cccc4[C@](C)(O)[C@H]3C[C@@H]12`, the “activity, negative = inhibition” value was -3.93% [at 11.4 µM].

As to `N[C@H](CP(=O)(O)O)C(=O)O`, the “activity, negative = inhibition” value was -1.26%. Still for that read-out and setting: then `CN1[C@H]2CC(=O)C[C@@H]1[C@@H](O)C2`, with “inactive”.

Source of the values: PubChem BioAssay AID1851 (National Center for Advancing Translational Sciences (NCATS), 2009).
